# Experimental data as given in PubChem BioAssay.
# Active and inactive are the calls of the source. The rule behind the calls is not given here.
# Target: Pantothenate synthetase (Mycobacterium tuberculosis (strain ATCC 25618 / H37Rv)) (UniProt P9WIL5)
# Experiment: Recombinant Mtb pantothenate synthetase (PanC) inhibitors, coupled enzyme, confirmatory (AID 375);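 note: 0% = full reaction with vehicle and 100% = no enzyme background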
# Details: coupled enzyme assay; at 10 µM, stronger effect = higher value
# Chain of Pantothenate synthetase (Mycobacterium tuberculosis (strain ATCC 25618 / H37Rv)) (P9WIL5 whole entry, looked up): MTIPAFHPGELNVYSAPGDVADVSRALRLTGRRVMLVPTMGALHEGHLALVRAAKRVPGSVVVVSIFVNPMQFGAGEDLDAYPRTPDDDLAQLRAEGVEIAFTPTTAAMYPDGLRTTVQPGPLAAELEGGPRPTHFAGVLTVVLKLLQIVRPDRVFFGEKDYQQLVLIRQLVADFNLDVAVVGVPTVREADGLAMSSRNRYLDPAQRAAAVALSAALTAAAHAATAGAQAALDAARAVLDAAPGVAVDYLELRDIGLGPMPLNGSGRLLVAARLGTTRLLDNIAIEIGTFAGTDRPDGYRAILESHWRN
row,Structure (SMILES),inhibition
1,Cn1c(=O)c(C(=O)Nc2cccnc2)c(O)c2ccccc21,5% (inactive)
2,Cc1ccc(OCC2Cn3c(nc4c3c(=O)n(C)c(=O)n4C)O2)cc1 (stereo not given),0% (inactive)
3,Cc1cc(NC(=O)CSc2nc(CCC3CCCC3)nc3ccccc23)no1,3% (inactive)
4,O=C(NCc1ccc2c(c1)OCO2)C1CCC(CNc2c(N3CCCCC3)c(=O)c2=O)CC1 (stereo not given),0% (inactive)
5,CCCCn1nc(C(=O)N2CCc3ccccc32)c2ccccc2c1=O,6% (inactive)
6,O=C(C1CC1)N1CCC(c2nc(-c3ccc(S(=O)(=O)NCC4CCCO4)cc3)no2)CC1 (stereo not given),0% (inactive)
7,O=C(Cc1c[nH]c2ccccc12)N1CCc2ccccc21,3% (inactive)
8,CCOC(=O)c1c(C)[nH]c(C(=O)CSc2nc3ccccc3o2)c1C,0% (inactive)
9,COc1ccc(CCNC(=O)CN(c2ccccc2OC)S(C)(=O)=O)cc1,0% (inactive)
10,CCOC(=O)c1cc2sccc2n1CC(=O)Nc1ccc2c(c1)OCCO2,0% (inactive)
11,Cc1cc2c(c(=O)n1C)C(Cc1ccccc1)C(C#N)=C(N)O2 (stereo not given),3% (inactive)
12,CCOC(=O)c1cc2oc(C)cc2n1CC(=O)OC1CCCCC1,1% (inactive)
13,Cn1c(=O)n(C)c2cc(NC(=O)C(F)(F)F)ccc21,0% (inactive)
14,O=C1CN=C(Nc2cccc(C(F)(F)F)c2)N1C1CCCC1,0% (inactive)
15,Cc1cccc(-c2cc3nc4c(c(N5CCOCC5)n3n2)CCCC4)c1,0% (inactive)
16,COc1ccc(S(=O)(=O)N2CCC(C(=O)Nc3c(F)cccc3F)CC2)cc1,2% (inactive)
17,CCOc1ccc(NC(=O)CN(C)CC(=O)NC2CCCc3ccccc32)cc1OCC (stereo not given),7% (inactive)
18,CCC(=O)Nc1ccc(Cl)c(NC(=O)C(C)C)c1,3% (inactive)
19,Cc1ccc(-c2cc(C(=O)Nc3cc(C)ccc3C)[nH]n2)c(O)c1,0% (inactive)
20,O=C(COc1ccc(F)cc1)Nc1ccc(-n2cnnn2)cc1,0% (inactive)

row,Structure (SMILES),inhibition
1,CCn1c(C(=O)N2CCC(C(=O)NCc3ccc4c(c3)OCO4)CC2)cc2sccc21,0% (inactive)
2,COc1cccc(-n2nnc3c(=O)n(Cc4cccc(F)c4)cnc32)c1,4% (inactive)
3,CCN(CC)S(=O)(=O)c1ccc(F)cc1,0% (inactive)
4,CCOc1ccccc1NC(=O)CCN1CCN(S(=O)(=O)c2ccc(Br)cc2)CC1,0% (inactive)
5,CC(=O)c1cccc(S(=O)(=O)N2CCC(n3nnc4cc(F)ccc43)CC2)c1,0% (inactive)
6,COc1ccc(C2CC(=O)c3cnc(NC(=O)c4ccccc4OC)nc3C2)c(OC)c1 (stereo not given),8% (inactive)
7,COc1cc(C2c3c(oc4ccccc4c3=O)C(=O)N2c2ccc(C)cn2)ccc1O (stereo not given),0% (inactive)
8,CC(=O)OCC1OC(c2ccccc2)C(OC(C)=O)C(OC(C)=O)C1OC(C)=O (stereo not given),0% (inactive)
9,O=C(CSC1=NCCS1)NCc1ccco1,0% (inactive)
10,COc1ccc(NC(=O)CC2Sc3ncnn3C2=O)cc1 (stereo not given),0% (inactive)
11,O=C(CSc1nnc(SCc2ccc(Cl)cc2)s1)N1CCN(C(=O)c2ccco2)CC1,7% (inactive)
12,CCOc1nc(OCC)nc(N2CCC(C)CC2)n1,0% (inactive)
13,COc1ccccc1CNC(=O)N[C@@H](Cc1ccccc1)C(=O)O,6% (inactive)
14,Cn1c(SCC(=O)c2cc3ccccc3o2)nnc1-c1ccccc1,1% (inactive)
15,CN(C)CCNc1oc(-c2ccccc2F)nc1C#N,1% (inactive)
16,Cn1c(C(=O)N2CCCC(C(=O)NCCCc3ccccc3)C2)cc2sccc21 (stereo not given),0% (inactive)
17,COc1ccc(NC(=O)CN2CCN(S(=O)(=O)c3ccc(Cl)cc3)CC2)cc1,13% (inactive)
18,COc1ccccc1OCc1ccc(C(=O)Nc2ccncc2)o1,2% (inactive)
19,CC(NC(=O)c1ccc2c(c1)OCO2)C(c1cccs1)N1CCOCC1 (stereo not given),9% (inactive)
20,Fc1ccc(-c2csc3nnc(SCc4cccnc4)n23)cc1,0% (inactive)
